Laboratory results from article PMC4336329 (PLoS ONE, 2015).
Screen size: about 310,000 compounds; about 14,000 (4.5%) showed an effect of 50% or more. Effects have a minus sign here. Shown is part of a subset that was picked to be rich in strong results.

molecular target: human ether-à-go-go-related gene (hERG) potassium channel (human, UniProt Q12809); test: primary screen, population patch clamp on CHO cells stably expressing hERG; higher = less effect of the substance
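Also: peak tail current of the secondary pulse compared with the same well before compound.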

Sequence of human ether-à-go-go-related gene (hERG) potassium channel (Q12809 whole entry, looked up): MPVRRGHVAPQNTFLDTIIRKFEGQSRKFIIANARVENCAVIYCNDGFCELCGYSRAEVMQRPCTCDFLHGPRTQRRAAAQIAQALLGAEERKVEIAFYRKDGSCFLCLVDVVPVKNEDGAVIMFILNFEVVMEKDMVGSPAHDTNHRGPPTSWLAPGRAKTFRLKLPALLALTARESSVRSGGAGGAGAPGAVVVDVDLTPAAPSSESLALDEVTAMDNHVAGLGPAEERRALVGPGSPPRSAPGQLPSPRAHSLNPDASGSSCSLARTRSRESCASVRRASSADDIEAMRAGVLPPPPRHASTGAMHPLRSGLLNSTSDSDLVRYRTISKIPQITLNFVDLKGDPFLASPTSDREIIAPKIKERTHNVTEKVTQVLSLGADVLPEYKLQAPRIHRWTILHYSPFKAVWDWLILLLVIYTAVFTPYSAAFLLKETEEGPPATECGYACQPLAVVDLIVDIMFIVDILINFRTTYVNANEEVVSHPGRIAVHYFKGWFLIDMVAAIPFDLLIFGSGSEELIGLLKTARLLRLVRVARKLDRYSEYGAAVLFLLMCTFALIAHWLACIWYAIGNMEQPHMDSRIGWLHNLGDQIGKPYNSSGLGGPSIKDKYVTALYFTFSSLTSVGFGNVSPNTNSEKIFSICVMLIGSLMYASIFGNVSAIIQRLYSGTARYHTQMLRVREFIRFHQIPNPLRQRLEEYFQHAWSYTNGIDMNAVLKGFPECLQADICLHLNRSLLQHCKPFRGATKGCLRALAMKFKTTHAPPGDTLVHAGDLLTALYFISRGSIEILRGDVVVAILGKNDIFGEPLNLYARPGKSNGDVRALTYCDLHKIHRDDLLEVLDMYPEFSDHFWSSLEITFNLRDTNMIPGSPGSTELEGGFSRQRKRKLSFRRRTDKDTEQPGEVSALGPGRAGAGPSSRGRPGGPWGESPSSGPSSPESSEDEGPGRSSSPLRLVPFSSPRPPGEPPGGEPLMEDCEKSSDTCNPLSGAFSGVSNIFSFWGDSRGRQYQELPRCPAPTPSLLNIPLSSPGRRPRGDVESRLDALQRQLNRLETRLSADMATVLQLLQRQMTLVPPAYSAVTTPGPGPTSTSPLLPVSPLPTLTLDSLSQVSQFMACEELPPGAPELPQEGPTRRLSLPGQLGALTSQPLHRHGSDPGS

SMILES	hERG current change (%, negative = inhibition) at 10uM [%]
Cc1[nH]c2ccccc2c1C(=O)C(C)OC(=O)c1ccc(Cl)nc1 (stereo not drawn)	-12.9
Cc1ccc(CCNC(=O)c2nn(C)c3c2CS(=O)(=O)c2ccccc2-3)cc1	-39.7
CN1CCN(c2ccc([N+](=O)[O-])cc2NC(=O)c2ccco2)CC1	-66.9
COc1ccc(NC(=O)CN2CCN(c3ccccc3C)CC2)cc1	-41.2
O=C(C1CCCCC1)N1CCN(c2ccccc2F)CC1	-7.04
CN1CCN(c2ccccc2NC(=O)c2ccc(N3CCCC3)c([N+](=O)[O-])c2)CC1	-48.5
CCOC(=O)c1sc2ncnc(N3CCN(C)CC3)c2c1C	-24.3
COCCN=C1Sc2nc3ccc(C)cc3cc2CN1Cc1cccs1	-11.1
CC1(C)CC(=O)c2c(nc3ccccc3c2N)C1	-28.8
Cc1ccc(NC(=O)c2cc(=O)n(Cc3ccccc3)c(=O)[nH]2)cc1C	35.8
CCOC(=O)C1CCN(CC(O)COC(CC)c2ccccc2)CC1.Cl (stereo not drawn)	-63.7
O=C(NCCCn1ccnc1)/C(=C/c1ccc(F)cc1)NC(=O)c1ccccc1	-75.6
CCN1CCN(CC(O)COC(C)C)CC1.Cl (stereo not drawn)	2.08
CN(C)S(=O)(=O)c1cccc(NC(=O)CNCC2CCCCC2)c1.O=C(O)C(=O)O	-1.77
CN(CCOc1ccc(Cl)cc1)CC(O)c1ccccc1.O=C(O)C(=O)O (stereo not drawn)	-60.4
CCCC(=O)Nc1ccc2c(c1)nc(CN1CCCC1)n2C	11.7
COc1ccccc1C1c2ccc3ccccc3c2Oc2ncn(CCCO)c(=N)c21 (stereo not drawn)	-66.6
Cc1ccc(S(=O)(=O)Cn2nnnc2CN2CCN(Cc3ccc4c(c3)OCO4)CC2)cc1	-28.7
COC(=O)C1CCN(C(=O)c2ccccc2NC(C)=O)CC1	16.8
CC(=O)Nc1nc(C)c(Oc2ccc(C)cc2)c(=O)[nH]1	-1.03
Cc1ccc(OCCCCN2CCCCC2)cc1	-12.1
CCCC/C(O)=C1\C(=O)CCCC1=NCCc1c(C)[nH]c2ccccc12	-12
O=C(c1cc2nc(-c3ccccc3)cc(-c3ccccc3)n2n1)N1CCCC1	9.99

SMILES	hERG current change (%, negative = inhibition) at 10uM [%]
CCOC(=O)/C(C#N)=N/Nc1ccc(S(=O)(=O)Nc2cc(OC)nc(OC)n2)cc1	-13.1
Cc1sc2nc(CN3CCOCC3)nc(N3CCOCC3)c2c1C.O=C(O)C(=O)O	-10.8
CCc1ccccc1NC(=O)c1ccc(CN2CCC(Cc3ccccc3)CC2)cc1	-50.8
CCCCn1c(-c2cccc(C)c2)nc2cc3[nH]c(=O)c(C(C)C)nc3cc21	0.235
O=C(Nc1ccccc1C(=O)NC1CC1)c1ccccc1	12.9
Cc1ccc(CN2CCN(C(=O)CCN3C(=O)c4ccccc4C3=O)CC2)cc1	-55.4
O=C(Nc1ccc2snnc2c1)N1CCN(c2ccccc2)CC1	-57.2
O=C1c2cccc3cccc(c23)C(=O)N1CC1CCN(S(=O)(=O)c2ccc(F)cc2)CC1	2.54
COc1ccc(C2/C=C\CN(CC(C)C)CC(=O)N2Cc2ccc(F)cc2)cc1 (stereo not drawn)	-6.03
Cc1c(NC(=O)CSc2nnnn2-c2ccc(O)cc2)c(=O)n(-c2ccccc2)n1C	-7.29
O=C(CCNC(=O)c1ccc([N+](=O)[O-])cc1)Nc1ccccc1N1CCCCC1	-34.9
O=C(CSc1nc2ccccc2[nH]1)N1CCCCC1	-2
COc1cccc(C2=NOC(C(=O)N3CCN(C(=O)c4ccco4)CC3)C2)c1 (stereo not drawn)	-40.1
Cc1ccc2[nH]c3c(=O)n(CCCN4CCN(C)CC4)cnc3c2c1	-37
CCC(=O)N1N=C(c2ccccc2)CC1c1ccccc1 (stereo not drawn)	2.71
COc1ccc(S(=O)(=O)N2CCCCCC2)cc1C(=O)N1CCN(c2ccccc2O)CC1	-70.6
C/C(=N\NC(=O)CN1CCCCC1)c1cccc([N+](=O)[O-])c1	-25.9
Cc1ccc(C(=O)N/C(=C/c2ccc(-c3cccc([N+](=O)[O-])c3)o2)C(=O)NC(C)(C)C)cc1	-21.9
O=C(CNC(=O)c1ccco1)Nc1ccc(OC(F)F)cc1	19.6
COC(=O)c1cc(Cl)cc2c(C)c(C3(O)CCCCC3)[nH]c12	15
CCn1c(=O)c2sccc2n2c(CCCC(=O)N3CCN(c4ccccn4)CC3)nnc12	-17.6
CCN(CC)CCCNC(=S)N(Cc1cccnc1)Cc1cc2cc(C)cc(C)c2[nH]c1=O	22.9
